Shown are actives, neighbours in structure and some others; about 4.8% of the full set was active somewhere.
DAX1 inh-1: inhibitors of human orphan nuclear receptor DAX1 (NR0B1); P51843; HEK293 Gal4-DAX1 luciferase reporter, luminescence; inhibition, % at 6.75 µM; 340,000 compounds, 0.99% hits;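 active = inhibition above the mean over all tested compounds plus 3 SD, cut at about 4.2% in these data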;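 note: 0% = DAX1-transfected cells with DMSO and 100% = empty-vector control cells with DMSO; inhibition shows as a rise in luminescence from relieved DAX1 repression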
Target sequence (P51843 207-470 limits assumed): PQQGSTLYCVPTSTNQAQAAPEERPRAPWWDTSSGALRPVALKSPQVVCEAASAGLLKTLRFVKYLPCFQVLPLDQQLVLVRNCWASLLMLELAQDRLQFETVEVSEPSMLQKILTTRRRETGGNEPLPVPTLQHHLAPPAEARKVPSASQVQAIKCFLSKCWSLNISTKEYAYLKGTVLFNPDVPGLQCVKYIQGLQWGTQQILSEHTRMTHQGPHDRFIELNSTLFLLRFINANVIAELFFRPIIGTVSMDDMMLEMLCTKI
ssDAF-12 act: activates DAF-12 receptor from parasite S. stercoralis | activation, % at 6.8 µM | 370,000 compounds, 1% hits | HEK293 ssDAF-12/GRIP1 lit1-tk-luc reporter, luminescence; % of 3 µM dafachronic acid response;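 active = activation above the mean over all tested compounds plus 3 SD, cut at about 0.9% in these data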;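 note: 0% = DMSO-only wells and 100% = 3 µM delta7-dafachronic acid wells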
DAX1 inh-2: blocks DAX1 repression of SF-1 activated StAR promoter; AID 652010; inhibition, % at 6.8 µM; 370,000 compounds, 1.1% hits; HEK293T StAR-luciferase reporter, SF-1/DAX-1 repression relief;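 active = inhibition above the mean over all tested compounds plus 3 SD, cut at about 3.6% in these data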;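 note: 0% = DAX-1 cells with DMSO and 100% = cells lacking DAX-1 with DMSO; higher inhibition means more luminescence from relief of DAX-1 repression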
NR1D1 modulator: Rev-erb alpha (human) modulation; 370,000 compounds, 0.79% hits; Rev-erbα–FITC-DNA binding, fluorescence polarization, 90 min; AID 1259318; P20393; activity, % at 10 µM;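 active = activity above about 14%, limit read from the data; passing the limit was not always enough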;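 note: 0% = DMSO wells with 35 nM protein and 100% = DMSO wells with 750 nM protein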
hgDAF12 agonist: activates the H. glycines DAF-12 receptor ligand-binding domain | HEK293 GAL4-hgDAF12 UAS-luciferase reporter, agonist luminescence; normalized to butyrate control | activation, % at 6.8 µM | 370,000 compounds, 1.8% hits;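 active = activation above a cutoff set at the mean of all screened compounds plus 3 SD, cut at about 10% in these data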;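 note: 0% = DMSO wells and 100% = sodium butyrate wells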
hcDAF-12 act: activates DAF-12 receptor from parasite H. contortus; 370,000 compounds, 1.4% hits; activation, % at 6.8 µM; AID 652067; HEK293 hcDAF-12 lit1-tk-luc reporter, luminescence; 0% DMSO, 100% Δ7-dafachronic acid;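 active = activation above the mean of all tested compounds plus 3 SD, cut at about 5.5% in these data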;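 note: 100% = response to 3 µM Δ7-dafachronic acid high control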
LXR ag: activates human LXR-beta, counter-screen for hcDAF-12 agonists; activation, % at 6.8 µM; AID 743027; shares compounds with hcDAF-12 act; HEK293 Gal4-LXR tk-luc reporter, luminescence, 24 h; normalized: DMSO 0%, positive control 100%; 3,400 tested, under 10 active;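 active = mean percent activation of the reporter above a cutoff set as the average over tested compounds plus their standard deviation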
Target sequence (P55055 whole entry, looked up, the tested form may be a part): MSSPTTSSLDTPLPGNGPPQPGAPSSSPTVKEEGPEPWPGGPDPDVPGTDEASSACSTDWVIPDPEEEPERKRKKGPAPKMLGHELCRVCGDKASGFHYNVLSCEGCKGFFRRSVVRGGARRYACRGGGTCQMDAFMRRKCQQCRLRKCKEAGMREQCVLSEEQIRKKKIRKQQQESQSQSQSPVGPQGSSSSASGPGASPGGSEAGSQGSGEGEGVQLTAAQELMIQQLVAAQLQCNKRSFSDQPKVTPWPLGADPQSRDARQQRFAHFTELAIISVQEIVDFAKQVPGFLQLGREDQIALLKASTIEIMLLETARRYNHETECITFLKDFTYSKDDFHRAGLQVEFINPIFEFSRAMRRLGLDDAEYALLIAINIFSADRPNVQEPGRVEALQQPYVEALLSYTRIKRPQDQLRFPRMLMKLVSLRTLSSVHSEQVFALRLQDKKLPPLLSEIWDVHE
hcDAF12 ag: confirmation of H. contortus DAF-12 agonists; activation, % at 6.8 µM; shares compounds with hcDAF-12 act; HEK293 hcDAF-12 lit1-tk-luc reporter, luminescence; % of Δ7-dafachronic acid response; 3,400 compounds, 61% hits;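 active = mean activation across triplicate tests above the threshold derived from the earlier primary screen, cut at about 5.5% in these data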;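 note: 0% = DMSO only wells and 100% = 3 µM Δ7-dafachronic acid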
Starred values were filed as active, the others as inactive; / = not tested or not shown.

SMILES | DAX1 inh-1 | ssDAF-12 act | DAX1 inh-2 | NR1D1 modulator | hgDAF12 agonist | hcDAF-12 act | LXR ag | hcDAF12 ag
COc1ccc(C(C)(C)C)cc1NC(=O)CNc1cccc2ccccc12 | -1 | -1 | 0 | -7 | -3 | 7.6* | 0 | 0
O=C(Cc1nc2ccccc2[nH]c1=O)c1ccccc1 | 1 | 1.2* | 2 | 6 | 11* | 8.1* | 2 | 9.9*
C=CCNC(=O)c1ccc(Cl)cc1Cl | 0 | -1 | -1 | 3 | 1 | 3 | / | /
Cc1csc2ncc(C(=O)Nc3ccon3)c(=O)n12 | -1 | -1 | 0 | -4 | 2 | 9.5* | 0 | 1
O=C(O)/C=C/C(=O)NNc1ncnc2ccccc12 | 1 | 0 | 0 | -3 | 1 | 1 | / | /
CN(Cc1ccccc1)c1nnc(N)s1 | 1 | -1 | 1 | -2 | -2 | -2 | / | /
COC(=O)c1ccccc1NC(=O)CN(c1c(C)cccc1C)S(C)(=O)=O | -1 | 1.0* | 1 | -3 | 11* | 18* | 0 | 0
Cc1[nH]c2ccccc2c1/C=N/Nc1nc(Nc2ccc(F)cc2)nc(N2CCOCC2)n1 | 2 | 0 | 1 | -3 | 3 | 6.8* | 0 | 2
COc1ccc(OC)c(CN(CC(F)(F)F)S(=O)(=O)c2ccccc2Br)c1 | / | -1 | 0 | 4 | -1 | -1 | / | /
Cc1ccc(C2NC(=O)c3c(sc(C)c3C)N2)c(O)c1 (stereo not given) | 1 | 1.0* | 2 | -4 | 9 | 9.0* | 0 | 8.4*
Cc1cc(C)c2c(N)c(C(=O)Nc3ccc(C)c(C)c3)sc2n1 | 8.0* | 1.6* | 3 | 0 | 10 | 8.3* | 2 | 9.5*
COc1ccc(OCc2cc(C(=O)N3CCC(OC)CC3)no2)c2ccccc12 | 3 | 1 | 3.8* | -11 | 9 | 7.8* | 0 | 6.4*
CCOc1ccc(NC(=O)c2cc3ccccc3cc2OC)cc1 | 6.3* | 0 | 0 | 0 | 8 | 7.0* | 1 | 6.1*
O=S(=O)(Nc1ccn(-c2ccccc2)n1)c1ccc(Br)cc1 | 0 | -1 | 2 | 3 | 5 | 7.3* | 0 | 4
O=C(Nc1nccs1)c1cnc2sccn2c1=O | 1 | 1.5* | 2 | -6 | 9 | 8.5* | 0 | 7.6*
COCCN1CC(=O)N2C(c3cccc(C)c3)c3[nH]c4ccccc4c3C[C@H]2C1=O (stereo not given in full) | 0 | 1 | 0 | -5 | -1 | 9.6* | 0 | 3
COc1ccc(C(=O)CSc2nnc(-c3cccs3)o2)cc1OC | / | -2 | 0 | 14 | -1 | 0 | / | /
Cc1ccc(NC(=O)c2ccc3c(c2)OCCO3)cc1 | -2 | 0 | 2 | -5 | 9 | 5 | / | /
Cc1ccc(NC(=S)Nc2ccc(-c3nnc4n3CCCCC4)cc2)cc1C | / | -2 | 0 | -2 | -3 | -1 | / | /
O=C(O)C1CSCN1 (stereo not given) | / | / | / | 3 | / | / | / | /
COc1c(C(C)(C)C)cc(S(=O)(=O)N2c3ccccc3C[C@H]2C)cc1C(C)(C)C | / | -2 | / | 4 | -4 | 0 | / | /
O=S(=O)([N-]c1nc2ccccc2nc1-[n+]1ccc(-c2ccncc2)cc1)c1ccccc1 | 2 | 0 | 2 | 1 | 10 | 6.9* | 0 | 3
CC(=O)c1cc(O)c2ccccc2c1O | 2 | 0 | 0 | 3 | 2 | 10* | 0 | 3
CC(C)C[C@H]1COc2cccc(F)c2S(=O)(=O)N1 | / | -1 | -1 | -5 | 3 | -2 | / | /
COc1cc2c(c(Br)c1N)-c1cc(Br)c(N)cc1C2=O | -1 | -1 | 3 | -9 | 5 | 6.9* | 0 | 8.8*
SMILES | DAX1 inh-1 | ssDAF-12 act | DAX1 inh-2 | NR1D1 modulator | hgDAF12 agonist | hcDAF-12 act | LXR ag | hcDAF12 ag
Cc1ccc(O)c(N=CC2=C(O)c3ccccc3C2=O)c1 | 0 | 0 | 3 | 6 | 7 | 6.8* | 1 | 2
CC1Cn2c(nnc2-c2ccc(F)cc2)S1 (stereo not given) | 1 | 1.0* | 2 | 1 | 0 | 6.9* | 0 | 2
O=C(Nc1ccccn1)c1ccc2ccccc2c1O | 4 | 1.5* | 2 | 3 | 10 | 8.4* | 1 | 8.7*
COc1ccc2c(C(=O)c3ccc(Cl)cc3)n(CCCC(N)=O)[n+]([O-])c2c1 | 1 | 0 | 0 | 1 | 0 | 6.9* | 0 | 4
COc1ccc2cc(C(N)=O)/c(=N\NC(=O)c3ccccc3)oc2c1 | -1 | 0 | 0 | -6 | 7 | 5 | / | /
O=C(Nc1ccc(Nc2ccccc2)cc1)c1ccco1 | 4 | 0 | 1 | 7 | 10 | 3 | / | /
CC(=O)N1C[C@@H](CO)[C@@H](N(C)C(=O)Nc2cccc3ccccc23)C[C@H]1c1ccccc1 | / | 0 | -1 | 6 | 3 | 2 | / | /
COc1ccc(CC2CCN(c3ncnc4sccc34)CC2)cc1 | / | -2 | / | -3 | -7 | -5 | / | /
COc1ccc(OCc2cc(C(=O)NC3CCOC(C)(C)C3)no2)c2ccccc12 (stereo not given) | 3 | 2.1* | 4.1* | 4 | 6 | 7.9* | 0 | 8.0*
OC(COc1cccc2ccccc12)CN1CCOCC1 (stereo not given) | 1 | 0 | 0 | 3 | -5 | 0 | / | /
CC1(C)CC(=O)C(C=Nc2ccccc2)=C(O)C1 | 1 | -1 | 0 | -1 | -1 | 0 | / | /
CN=CC1=C(O)c2ccccc2C1=O | 0 | 0 | 0 | -1 | -1 | 2 | / | /
Cc1cc(-c2ccccc2)nc2oc(C(=O)NN)c(N)c12 | 0 | 1.2* | -1 | -21 | -1 | 6.6* | 0 | 4
CCOC(=O)Cc1nnc(NC(=O)c2ccccc2OC)s1 | -1 | -1 | 1 | -2 | 2 | -2 | / | /
COC(=O)C1=CN(c2ccc(F)cc2)C(N)=C(C#N)C1c1cccc(F)c1 (stereo not given) | / | -1 | 0 | 1 | -3 | -2 | / | /
Cc1cc2[nH]c3c(c[n+](C)c4ccccc34)c2cc1C | 0 | 1.0* | -1 | 5 | 6 | 14* | 2 | 10*
Cc1sc2c(c1C)CN(CCN1CCOCC1)CN2C(=O)c1ccccc1 | 2 | 1 | 1 | 0 | 9 | 9.6* | 0 | 6.0*

Source: PubChem
